From the OligoGym collection come the findings set out here.
Also: reference of the scale not given here.

The first assay addresses VAX1. The assay can be described thus: pooled miR-30 sensor sort-seq; sequence = guide strand. Particulars: shRNA.
Consider TACTTTTGTTACAATCCTCAGC, for which the sensor-assay potency score (higher = more potent) is -0.412.

Take TTCTTCTGCTTGGTGCGCCGGT: the sensor-assay potency score (higher = more potent) is -0.49.

For TTTTGTTACAATCCTCAGCAGC, the sensor-assay potency score (higher = more potent) is -0.447.

Take TTTACTTTTGTTACAATCCTCA: the sensor-assay potency score (higher = more potent) was -0.228.

For TTCTTTATTGTTGGTCCGGGAG, the sensor-assay potency score (higher = more potent) was -1.06.

In the case of TTTGTTTTTTTATCCCGCGTTT, the sensor-assay potency score (higher = more potent) is -0.944.

Regarding TCTCGGACCAGGATCCGGCGGC, the sensor-assay potency score (higher = more potent) was -0.716.

Regarding TTGGGCAGGATGATCTCTCGGA, the sensor-assay potency score (higher = more potent) is -0.0889.

In the case of TTACTTTTGTTACAATCCTCAG, the sensor-assay potency score (higher = more potent) is -1.22.

TTCTTTTGTTTTTTTATCCCGC came in with a sensor-assay potency score (higher = more potent) of -0.672.

For TGGAACTCCATCTCCAGCCGAT, the sensor-assay potency score (higher = more potent) is -1.

Consider TTTTGTTTTTTTATCCCGCGTT, for which the sensor-assay potency score (higher = more potent) is -0.396.

In another assay the target is VDAC1. The description is as above. Particulars: shRNA.
In turn, TTTTGTTTTCAAATCAAGCTTT gave a sensor-assay potency score (higher = more potent) of -0.155.

The sequence TCTGAGTGTATCCTAAACCTAT registered a sensor-assay potency score (higher = more potent) of -0.562.

For TTTGTTTTCAAATCAAGCTTTA, the sensor-assay potency score (higher = more potent) was -0.535.

Sequence TTCTCTGTAAACGTCAGGCCGT registered a sensor-assay potency score (higher = more potent) of -0.7.

For ATTCACATTAGTGTGAAGCTGG, the sensor-assay potency score (higher = more potent) was determined as 0.0233.

Consider TTACTGTTTCCTGCTGTCCAGG, for which the sensor-assay potency score (higher = more potent) is -1.19.

On to TAGGTGAGAAGGATGAATCGAA, for which the sensor-assay potency score (higher = more potent) stood at 0.744.

TTAGAGTCTGAGTGTATCCTAA showed a sensor-assay potency score (higher = more potent) of -0.253.

In turn, TAGTGTATTGTCGGTATTCCAT yielded a sensor-assay potency score (higher = more potent) of -0.621.

TCTTCCACAGTAATCTCGGTGC registered a sensor-assay potency score (higher = more potent) of -0.38.

TATCCTAAACCTATCAGGCTGG came in with a sensor-assay potency score (higher = more potent) of -0.545.

For TTCACTTTAGCCGAGAAGCAGG, the sensor-assay potency score (higher = more potent) was -0.473.

A further assay concerns the target VDAC3. The assay is described as above. Particulars: shRNA.
In turn, TCTATATCAACATTACTGCCAA yielded a sensor-assay potency score (higher = more potent) of -0.2.

Consider TTATATTTGGTTTCTAGGTTGC, for which the sensor-assay potency score (higher = more potent) was -0.0958.

In the case of TTGGTTTTCAGGTCTATCTTGA, the sensor-assay potency score (higher = more potent) was 0.398.

TTGTCTGTGTTCCATTTCTGGG: the sensor-assay potency score (higher = more potent) was -1.15.

TCTGGTAGATAGAACCTCCAAA had a sensor-assay potency score (higher = more potent) of -0.313.

In the case of TTCAGGTCTATCTTGACCATGC, the sensor-assay potency score (higher = more potent) is -0.432.

The sequence TTCAATCTTCTCATTCACCTTC had a sensor-assay potency score (higher = more potent) of 0.828.

Turning to TTCATTTCTCTTCACTTCCAGG, the sensor-assay potency score (higher = more potent) was -0.789.

The sequence TATCAGTGTAAGCATGACCAGA registered a sensor-assay potency score (higher = more potent) of -0.976.

Sequence TTTCAGGTCTATCTTGACCATG had a sensor-assay potency score (higher = more potent) of -1.45.

The sequence TCCTTTGTTGAAGACATCCTTA gave a sensor-assay potency score (higher = more potent) of -0.879.

For TAGAGTATTGTCTGTGTTCCAT, the sensor-assay potency score (higher = more potent) is -0.216.

In another assay the target is VGLL2. Described as above. Particulars: shRNA.
TTGGATTTGCTCTTTCAGCAGC had a sensor-assay potency score (higher = more potent) of -0.344.

Sequence TTCTCTACCACAGTCTTAGATG displayed a sensor-assay potency score (higher = more potent) of -1.22.

On to TACTTCTCTACCACAGTCTTAG, for which the sensor-assay potency score (higher = more potent) is -0.503.
